The text below walks through data of PubChem BioAssay (NCI).

The nature of test [1]: NCI Yeast Anticancer Drug Screen. Data for the rad50 strain (AID 155).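 Further: 0% = growth of vehicle-only cultures of the same strain.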 To be noted: S. cerevisiae rad50 strain growth inhibition; at 50.0 µM; stronger effect = higher value. Summed up: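 Readout: growth inhibition relative to vehicle-treated cultures. Compound exposure was carried out in a genetically defined yeast strain deficient in DNA damage repair.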
The nature of test [2]: NCI Yeast Anticancer Drug Screen. Data for the mec2-1 strain (AID 157). The note with it: S. cerevisiae mec2-1 strain, at 50.0 µM, stronger effect = higher value. The method in brief: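 Each compound was tested on mec2-1 yeast, a strain altered in DNA damage repair or cell cycle control. Growth inhibition is reported relative to vehicle.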
A short description of test [3]: NCI Yeast Anticancer Drug Screen. Data for the sgs1 mgt1 strain (AID 161).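 Further: 0% = growth of cultures given vehicle only.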 To be noted: S. cerevisiae sgs1 mgt1 strain, at 50.0 µM, stronger effect = higher value. The method in brief:
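Mutant yeast exposed to compound; growth scored against vehicle-only wells.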

The nature of test [4]: NCI Yeast Anticancer Drug Screen. Data for the cln2 rad14 strain (AID 165).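 Further: 0% = growth equal to vehicle treated cultures.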 To be noted: S. cerevisiae cln2 rad14 strain, at 50.0 µM, stronger effect = higher value. Summed up: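 Test compounds were added to cln2 rad14 yeast cultures; inhibition of growth was then determined by comparison with vehicle treatment.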
Test [5] in a line: NCI Yeast Anticancer Drug Screen. Data for the bub3 strain (AID 167). To be noted: S. cerevisiae bub3 mutant strain, at 50.0 µM, stronger effect = higher value. The method in brief:
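Readout: yeast growth inhibition, expressed relative to vehicle-only wells. The test organism is a mutant strain from a panel with lesions in DNA repair or checkpoint genes.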

Test [6] in a line: NCI Yeast Anticancer Drug Screen. Data for the mlh1 rad18 strain (AID 175). The note with it: S. cerevisiae mlh1 rad18 strain growth inhibition; at 50.0 µM; stronger effect = higher value. The method in brief:
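Inhibition values reflect reduced growth of mutant yeast versus vehicle-treated controls following compound exposure; the mutations affect DNA damage repair.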

Compounds without any hit were thinned out: in the full panel of roughly 79,000, 15% have a hit. Unmarked numbers belong to inactive results. Activity calls are given as the source filed them. No stated cut-off is given here; in the data, active means growth inhibition above about 70%; inactive means the rest.

As for `CCOP(=O)(OCC)/C(C#N)=C/c1nccn1C`, the growth inhibition in test [1] is -15.2%; in test [2] it was 0.15%; in test [3], -13.7%; in test [4], 34.3%; in test [5], 24.1%; in test [6], -34.4%.
As to `O=C1C2C3c4ccccc4C(C2C(=O)N1c1ccccc1)[n+]1ccccc13` (stereo not drawn), the growth inhibition in test [1] is 47.8%; in test [2], 16.1%; in test [3], 41.7%; in test [4], -13.2%; in test [5], 7.1%; in test [6], 30.2%.
Take `CCC(C)OP(=S)(S)OC(C)CC.[Zn+2]` (stereo not drawn): the growth inhibition in test [1] is 1.8%; in test [2], 22.3%; in test [3] it was -6%; in test [4] it was -5.55%; in test [5], 25.2%; in test [6], -5.95%.
For the molecule `NCCc1ccccc1`, the growth inhibition in test [1] was 0.15%; in test [2] it was -20.6%; in test [3] it was 1.5%; in test [4] it was -17.4%; in test [5] it was -18.3%; in test [6], -9.9%.
`c1ccc([As](c2ccccc2)c2ccccc2)cc1`: the growth inhibition in test [1] was 0.75%; in test [2] it was -0.95%; in test [3] it was -7.9%; in test [4] it was -3.3%; in test [5], -3.95%; in test [6], 5.05%.
Turning to `NC(=O)c1cccc([As]=O)c1` (stereo not drawn), the growth inhibition in test [1] was -11.4%; in test [2] it was 17.4%; in test [3], 13.8%; in test [4], -18.6%; in test [5], 0.85%; in test [6] it was -17.6%.
Take `ClCCN(CCCl)c1ccc2c(c1)Cc1cc(Br)ccc1-2`: the growth inhibition in test [1] was 15%; in test [2], 2%; in test [3], 40.7%; in test [4], 30.8%; in test [5], 2.6%; in test [6], 6.9%.
As to `C[C@]12CC[C@H](O[C@@H]3O[C@H](CO[C@@H]4O[C@H](CO)[C@@H](O)[C@H](O)[C@H]4O)[C@@H](O)[C@H](O)[C@H]3O)C[C@@H]1CC[C@@H]1[C@@H]2CC[C@]2(C)[C@@H](C3=CC(=O)OC3)CC[C@]12O`, the growth inhibition in test [1] is -7.75%; in test [2], -13.6%; in test [3] it was -1.85%; in test [4] it was -0.85%; in test [5], -1.95%; in test [6] it was 8.85%.
In the case of `O=C(Nc1ccc(Cl)cc1C(=O)c1ccccc1)c1ccc([N+](=O)[O-])cc1`, the growth inhibition in test [1] is -1.4%; in test [2] it was -3.1%; in test [3] it was -0.5%; in test [4], -40.1%; in test [5], 4.2%; in test [6] it was 12.8%.
Turning to `CC(=O)CCNC1(c2ccccc2)CCCCC1`, the growth inhibition in test [1] was 3.6%; in test [2], 2.95%; in test [3], -2.65%; in test [4], -0.65%; in test [5], -2.5%; in test [6], -2.9%.
With `O=P(NCCCl)(NCCCl)Oc1ccccc1`, the growth inhibition in test [1] is -19.5%; in test [2] it was -0.5%; in test [3], -18.8%; in test [4], -16.1%; in test [5] it was -7.25%; in test [6] it was -13.1%.
Take `FC(F)(F)C(OP(OC(C(F)(F)F)C(F)(F)F)OC(C(F)(F)F)C(F)(F)F)C(F)(F)F`: the growth inhibition in test [1] is 27.4%; in test [2] it was 8.95%; in test [3], 2.6%; in test [4], 1.55%; in test [5], -4.9%; in test [6], 28.1%.
On to `c1ccc(NNc2ccccc2)cc1`, for which the growth inhibition is 8.5% in test [1]; 1.7% in test [2]; 0.95% in test [3]; -14.1% in test [4]; -6.15% in test [5]; -5.65% in test [6].
Turning to `CCOP(=S)(OCC)OP(=S)(OCC)OCC`, the growth inhibition in test [1] was -44.5%; in test [2], -50.4%; in test [3] it was -40.6%; in test [4], -13.9%; in test [5], -28.1%; in test [6] it was -42.1%.
`CCC[N+]12C(O)C(CC)C3CC1C1N(C)c4ccc(Br)cc4C14CC2C3C4O` (stereo not drawn): the growth inhibition in test [1] is 27.9%; in test [2], 8.3%; in test [3], 4.35%; in test [4], -12.3%; in test [5], 6.85%; in test [6], 20.9%.
On to `OC1(c2ccccc2)N=C(c2ccccc2)c2ccccc2-n2cccc21` (stereo not drawn), for which the growth inhibition in test [1] is 0.95%; in test [2], -24.8%; in test [3], -14.5%; in test [4] it was 0.75%; in test [5] it was -0.95%; in test [6], -1.3%.
Consider `Cc1cccc(C)c1NC(=O)C(=O)C1C(=O)NC(=O)NC1=O`, for which the growth inhibition in test [1] is -45.5%; in test [2], -2.6%; in test [3] it was -6%; in test [4] it was 15.8%; in test [5], -17.1%; in test [6], -31.9%.
Consider `CN(C)C1=C(N2CC2)C(=O)C(N(C)C)=C(N2CC2)C1=O`, for which the growth inhibition in test [1] was 17.2%; in test [2], 9.9%; in test [3] it was 14.6%; in test [4], 9.3%; in test [5] it was 1%; in test [6], 23.7%.
Consider `CCOP(=O)(OCC)/C(C#N)=C/c1cccn1C`, for which the growth inhibition was -0.95% in test [1]; -32.7% in test [2]; -44% in test [3]; -17.2% in test [4]; -21.8% in test [5]; -7.35% in test [6].
As to `FC(F)(F)c1ccc2c(c1)N(CCCl)c1ccccc1S2`, the growth inhibition in test [1] was 4.3%; in test [2] it was -8.05%; in test [3], -2.4%; in test [4] it was -79.2%; in test [5] it was 1.5%; in test [6], -4.6%.
Regarding `C#CCn1c(I)cc2c(c1=O)COC(=O)[C@]2(O)CC`, the growth inhibition in test [1] was 0.95%; in test [2] it was -3.3%; in test [3], 19.6%; in test [4], -5.4%; in test [5], 6.35%; in test [6], -31.8%.
As to `COc1cc2c(ccc3c4cc(OC)c(OC)cc4c[n+](C)c23)cc1O`, the growth inhibition is -21.7% in test [1]; -17.9% in test [2]; -9.9% in test [3]; 16.4% in test [4]; -23.8% in test [5]; -65.8% in test [6].
In the case of `CNC1(c2ccc(F)cc2)CCCCC1`, the growth inhibition in test [1] was -15.8%; in test [2], -23.1%; in test [3] it was -11.5%; in test [4] it was 8.05%; in test [5], -13.8%; in test [6], -30.8%.
For `NC1CC2NC3CCCCC3NC2CC1N` (stereo not drawn), the growth inhibition is 14.8% in test [1]; 6.25% in test [2]; -0.6% in test [3]; 19.5% in test [4]; -22.4% in test [5]; 6.55% in test [6].
For the molecule `C[As](C)(=S)[As](C)(C)=S`, the growth inhibition is 77.3% (active) in test [1]; 50.1% in test [2]; 65.2% in test [3]; 27.6% in test [4]; 66.7% in test [5]; 69.9% in test [6].
Turning to `c1ccc2c(c1)ccc1sc3c([n+]12)CCC3`, the growth inhibition in test [1] was -0.9%; in test [2] it was -5.65%; in test [3], -18.2%; in test [4] it was -14.5%; in test [5], 2.4%; in test [6] it was -5.3%.
`CN/N=C(/CCN1CCCC1)CC(c1ccccc1)c1c(O)c2ccccc2oc1=O` (stereo not drawn): the growth inhibition in test [1] was 35.5%; in test [2], 9%; in test [3], 29.6%; in test [4] it was 35.2%; in test [5] it was 31.5%; in test [6], 37.4%.
With `N#CS.N=C=S.O=N[O-].[Co+3].[NH-]CC[NH-].[NH-]CC[NH-]`, the growth inhibition was -6.55% in test [1]; 6.3% in test [2]; 8.25% in test [3]; -34% in test [4]; 50.7% in test [5]; 12.7% in test [6].
`S=C(N=Nc1ccccc1)NNc1ccccc1.[Cu+2]`: the growth inhibition in test [1] is -17.4%; in test [2], -28.8%; in test [3], -30%; in test [4], 1.8%; in test [5], 5.75%; in test [6], -15.2%.
Take `Cc1ccc2[nH]cc(CCN)c2c1`: the growth inhibition in test [1] is -5.9%; in test [2], -53.1%; in test [3], -5.4%; in test [4], 21.8%; in test [5], -19.8%; in test [6], -27.5%.
On to `O=S(=O)(F)c1cccc(Cl)c1C[P+](c1ccccc1)(c1ccccc1)c1ccccc1`, for which the growth inhibition in test [1] was 25.5%; in test [2] it was 3%; in test [3] it was 13.7%; in test [4], 12.7%; in test [5], 25.5%; in test [6] it was 41.4%.
On to `CC1CN1C(=O)NCCCCCCNC(=O)N1CC1C` (stereo not drawn), for which the growth inhibition in test [1] is -17.7%; in test [2], -0.2%; in test [3], -2.95%; in test [4] it was -38.7%; in test [5], -5.55%; in test [6], -28.6%.
As to `N#CCC#N`, the growth inhibition was -3.7% in test [1]; -3.95% in test [2]; 16.3% in test [3]; -3.1% in test [4]; 2.75% in test [5]; -1% in test [6].
With `CCCOP(=O)(OCCC)C(=O)Nc1ccc(Br)cc1`, the growth inhibition is -25.7% in test [1]; 2.95% in test [2]; 6.25% in test [3]; -24.1% in test [4]; 25% in test [5]; -9.5% in test [6].
For `O=NNc1cncc(NN=O)n1`, the growth inhibition in test [1] was -37.9%; in test [2] it was 1.1%; in test [3], -2.8%; in test [4], -14.9%; in test [5], -4.95%; in test [6], 3.75%.
Regarding `CC(C(=O)c1ccccc1)N(C)Cc1ccccc1` (stereo not drawn), the growth inhibition in test [1] was -27.4%; in test [2], -2.05%; in test [3] it was 6.75%; in test [4], -36.7%; in test [5], 42.5%; in test [6], 17.1%.
In the case of `Cc1cc(N)ccc1N`, the growth inhibition in test [1] is 7.15%; in test [2] it was 11.2%; in test [3], 14.2%; in test [4], 4.25%; in test [5], -6%; in test [6], -2.9%.
As for `O=S(c1ccc(Cl)cc1)c1ccc(Cl)cc1`, the growth inhibition was 1.55% in test [1]; 17.9% in test [2]; 33.5% in test [3]; -66.2% in test [4]; 13.6% in test [5]; 19.1% in test [6].
